Columns and labels:
Assay type in all cases: functional
[1] = molecular target: Solute carrier family 2, facilitated glucose transporter member 1 (Homo sapiens) (UniProt P11166); test: ST_JUDE_LEISH: Cytotoxicity at 2uM final concentration against transgenic Leishmania Mexicana promastigotes LmGLUT1 that are glucose transport deficient and complemented with the human glucose transporter GLUT1. Activity is measured by DNA content using SYBR green in vitro
[2] = molecular target: Hexose transporter 1 (Plasmodium falciparum) (UniProt O97467); test: ST_JUDE_LEISH: Cytotoxicity at 2uM final concentration against transgenic Leishmania Mexicana promastigotes LmPfHT that are glucose transport deficient and complemented with the Plasmodium falciparum hexose transporter. Activity is measured by DNA content using SYBR green in vitro
[3] = molecular target: Glucose transporter (Leishmania mexicana) (UniProt O61059); test: ST_JUDE_LEISH: Cytotoxicity at 2uM final concentration against transgenic Leishmania Mexicana promastigotes LmGT2 that are glucose transport deficient and complemented with the L. Mexicana glucose transporter 2. Activity is measured by DNA content using SYBR green in vitro

Solute carrier family 2, facilitated glucose transporter member 1 (Homo sapiens), sequence (P11166 whole entry): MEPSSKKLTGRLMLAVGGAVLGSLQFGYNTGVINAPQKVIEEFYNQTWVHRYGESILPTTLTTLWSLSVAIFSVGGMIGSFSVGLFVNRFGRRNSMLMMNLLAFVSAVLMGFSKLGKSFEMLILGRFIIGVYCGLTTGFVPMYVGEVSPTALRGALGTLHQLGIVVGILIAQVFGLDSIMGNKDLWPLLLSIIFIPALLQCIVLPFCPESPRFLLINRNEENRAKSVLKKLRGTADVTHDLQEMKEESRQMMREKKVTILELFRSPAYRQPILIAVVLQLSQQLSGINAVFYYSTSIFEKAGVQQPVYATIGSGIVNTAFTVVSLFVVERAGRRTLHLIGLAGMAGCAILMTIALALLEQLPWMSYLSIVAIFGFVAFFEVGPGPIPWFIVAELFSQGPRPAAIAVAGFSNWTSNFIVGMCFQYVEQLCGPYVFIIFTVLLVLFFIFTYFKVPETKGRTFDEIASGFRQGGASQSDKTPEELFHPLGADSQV

Compound | inhibition [1] [%] | inhibition [2] [%] | inhibition [3] [%]
N#Cc1cccc(C(=O)N2CCOC(CCN3CCC(c4ccccc4)CC3)(c3ccc(Cl)c(Cl)c3)C2)c1 (configuration not stated) | 4.51 | 2.24 | 2.33
O=C(c1ccccc1)N1CCC(CN2CCOC(c3ccccc3)(c3ccccc3)C2)CC1 | 3.71 | 3.92 | 2.8
CNC(=O)c1ccccc1Nc1nc(Nc2ccc(C(=O)O)cc2)ncc1Cl | -1.75 | 1.77 | 1.39
O=C(NCc1ccccc1F)c1ccc(N2CCC(NCc3cccc(-n4cccn4)c3)CC2)cc1 | -0.13 | 3.43 | -1.93
CS(=O)(=O)c1cccc(-c2cnc3[nH]cc(-c4ccc(CCC(=O)O)cc4)c3c2)c1 | 0.77 | 1.38 | 0.31
O=C(Nc1ccc(Br)cc1)N(CCN1CCOCC1)CC(O)COCc1ccc(Cl)c(Cl)c1 (configuration not stated) | 2.07 | 1.38 | -5.49
COc1ccc(S(=O)(=O)N(c2cc(Br)cc3c2OCC3)S(=O)(=O)c2ccc(OC)c(N3CCN(C)CC3)c2)cc1N1CCN(C)CC1 | 0.39 | 0.62 | 0.55
NS(=O)(=O)c1cccc(Nc2nccc(-c3cnn4ncccc34)n2)c1 | 50.6 | 76.5 | 64.8
CC(=O)c1ccc(NC(=O)C2c3ccccc3C(=O)N(CC(C)C)C2c2cccs2)cc1 (configuration not stated) | -0.43 | 0.9 | 0.34
O=C(NCCN1CCCc2ccccc21)C1CCN(c2nc(-c3ccc(Cl)cc3)no2)CC1 | 1.63 | 2.11 | -2.23
Cc1cccc2nc(C(=O)Nc3nc(CN4CCC(C)CC4)cs3)cn12 | -0.22 | -1.59 | 1.62
CN1CCN(CC(=O)Nc2cccc(-c3ccc(-c4nc5cc(C(F)(F)F)ccc5[nH]4)cc3)c2)CC1 | 0.96 | 0.81 | 1.35
COc1ccc(Nc2cc(C)nc(Nc3ccc(NC(C)=O)cc3)n2)cc1 | 47 | 67.4 | 32.2
COc1ccc(-c2cccc(NC(=O)c3cccc(C#N)c3)c2)cc1CN(C)CCN(C)C | 1.23 | 1.39 | 0.48
Cc1cc(N2Cc3ccccc3C2)nc(Nc2cccc(C#N)c2)n1 | 4.07 | 4.04 | 2.59
COc1ccc2sc(CNCCCNc3cc(=O)c4ccccc4[nH]3)c(Cl)c2c1 | 3.04 | 3.59 | 4.49
Cc1ccccc1C1CCN(C2CCC(NC(=O)c3ccc(-c4cc(C(F)(F)F)nn4C)s3)CC2)CC1 (configuration not stated) | 10.8 | 9.92 | 9.51
COCCN1CCC(N(Cc2ccc(-c3ccc(C(F)(F)F)cc3)cc2)C(=O)Cn2c(CCc3cccc(F)c3F)cc(=O)c3c2CCC3)CC1 | -2.35 | -0.63 | -2.32
Cc1ccc(F)cc1S(=O)(=O)Nc1cccc(CCN2CCC(N3CCCCC3)CC2)c1 | 3.52 | 6.1 | 0.55
CCOc1cc(C(=O)NC2CCN(Cc3ccccc3)CC2)ccc1-c1nc2cc(Cl)ccc2[nH]1 | 4.1 | 5.59 | 3.09
O=S(=O)(Nc1ccc(CCN2CCC(N3CCCCC3)CC2)cc1)c1cccc(C(F)(F)F)c1 | 6.42 | 7.5 | 5.56
CC(=O)Nc1nc(C(=O)Nc2cccc(-c3ccc(-c4nc5ccccc5[nH]4)cc3)c2)cs1 | 13 | 11.8 | 10.3

Compound | inhibition [1] [%] | inhibition [2] [%] | inhibition [3] [%]
C(=N\Nc1nccc2sc(-c3cccnc3)cc12)/c1cccnc1 | 2.11 | 1.38 | 1.05
Cc1ccc(-n2nc3ccc(NC(=O)c4ccc([N+](=O)[O-])o4)cc3n2)cc1C | 60.8 | 82.4 | 40.3
CCCc1cc(C)ccc1OCCCON1C(NC(=O)OCC)=NC(NC(=O)OCC)=NC1(C)C | -0.11 | 1.76 | -0.57
O=C(/C=C/c1ccc(Cl)c(Cl)c1)NCCCCCN1CCCN(C(=O)Nc2cc(Cl)cc(Cl)c2)CC1 | 3.31 | 3.85 | 6.4
COc1ccc(NC(=O)Nc2cccc(-c3cccc(-c4nc5cc(F)ccc5[nH]4)c3)c2)cc1 | 1.35 | 1.38 | 0.62
COc1ccc2nc(C)cc(Nc3ccc(N4CCN(C)CC4)cc3)c2c1 | 0.93 | 2.03 | 0.99
CC1(C)NC(N)=NC(=N)N1OCCc1cccc2ccccc12 | 2.21 | 10.7 | 4.71
N=c1cc(C=Cc2ccc(O)cc2)[nH]c2ccccc12 | 2.26 | 4.1 | 3.12
COC(=O)c1ccc2nc(-c3ccc(C(=O)NCc4ccc(Cl)c(Cl)c4)cc3)[nH]c2c1 | 3.81 | 3.6 | 3.51
Cc1cc(N/N=C/c2ccccc2[N+](=O)[O-])c2ccc(F)cc2n1 | 2.1 | 4.11 | 1.62
Cc1cc(OCCCNC(=N)c2ccc3ccccc3c2)c(C(C)C)cc1Cl | 2.28 | 2.39 | -0.77
CCN(CC)/C(=N/C(=N)Nc1ccc(Cl)cc1)NCCCCCCCCN/C(=N\C(=N)Nc1ccc(Cl)cc1)N(CC)CC | 0.33 | -0.74 | -0.07
O=S(=O)(NCCN1CCCC1)c1cccc(-c2ccc(CNCc3ccccc3)cc2)c1 | 5.11 | 2.05 | 2.83
CCCC(=O)Nc1ccc(OCCCCN(Cc2ccccc2C(F)(F)F)c2ccc(C(F)(F)F)c(C#N)c2)cc1 | 6.19 | 5.86 | 5.58
O=C(N[C@@H](CC1CCCCC1)C(=O)NC1CCCCCC1)c1ccc(O)c(-c2ccc(Cl)c(Cl)c2)c1 | -0.25 | 1.39 | 0.88
CC(C)(C)OC(=O)NCC(=O)N(Cc1ccccc1)Cc1ccccc1 | 4.96 | 4.38 | 3.73
CCN(CC)CCN(Cc1ccc(-c2ccc(C(F)(F)F)cc2)cc1)C(=O)Cn1c(CCc2ccc(F)c(C#N)c2)nc(=O)c2ccccc21 | 6.73 | 7.67 | 8.84
CCCN1CCN(CCNC(=O)c2cccc(Nc3nccc(Nc4ccc(Oc5ccccc5)cc4)n3)c2)CC1 | 0.38 | 0.74 | 1.04
CCCNC(=O)c1cncc(-c2ccc(CNC(CC)c3ccccc3)cc2)c1 (configuration not stated) | -0.02 | 0.28 | -0.14
CCOc1cc(C(=O)NC2CCN(Cc3ccccc3)CC2)ccc1-c1nc2cc(Cl)c(Cl)cc2[nH]1 | 2.82 | 5.07 | -0.27
CCCC(C)Nc1nc(C)cc(N[C@@H](Cc2ccccc2)C(=O)Nc2ccccc2)n1 (some centres not stated) | 2.98 | 3.18 | 0.41
Nc1nccc(-c2ccc3c(/C=C/c4ccccc4)cnc(N)c3c2)n1 | 18.2 | 24.5 | 0.5

Source: ChEMBL document CHEMBL3433997, “St. Jude Leishmania screening dataset” (2016)
